According to PubChem BioAssay (NCATS):
Inconclusive results are not listed. Activity calls are given as the source filed them. Calls come from the whole dose curve; as a rule, active = well fitted curve in the direction sought with a large enough effect; inconclusive = small, poorly fitted or top-dose-only effect, or another doubt; inactive = no such curve, though single readings can be large; an effect the other way counts as inactive or inconclusive.

Assays:
[1] = molecular target: Cytochrome P450 3A4 (Homo sapiens) (UniProt P08684); experiment: qHTS Assay for Activators of Cytochrome P450 3A4 (AID 885); note: nearly all actives have a fitted effect of over 65% in size
Method in brief: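 Steps: enzyme/substrate mix dispensed; compound added, 10 min RT; NADPH regeneration solution added, 60 min RT; luciferin detection buffer stops reaction; 20 min later luminescence measured.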

[2] = Confirmation and Secondary Assay for Modulators of Hemoglobin Beta Chain Splicing at IVS2 654 locus (AID 910);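 note: HeLa cells stably carrying EGFP split by mutant beta-globin IVS2-654 intron; per-well total GFP intensity by laser scanning cytometry after 2-day treatment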
Method in brief: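 Readout: per-well total peak green fluorescence (488 nm ex, 500–520 nm em) from objects 5–250 µm, reflecting correct splicing of an EGFP-654 reporter. Compounds were applied for 2 days at 37 °C to overnight-plated HeLa EGFP-654 cells; controls were DMSO and 500 nM IVS2-654 PNA.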

[3] = Confirmation and Secondary Assay for Modulators of Hemoglobin Beta Chain Splicing at IVS2 705 locus (AID 930);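 note: HeLa cells stably expressing the EGFP-705 splicing reporter; GFP fluorescence per well restored by corrected splicing of the IVS2-705 intron in EGFP; series mostly up to about 46 µM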
Method in brief: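 Fluorescence gain (488 nm laser, 500-520 nm PMT) reflects restored correct splicing of a mutant IVS2-705 intron inside EGFP in stably transfected HeLa cells after 2-day compound treatment.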

[4] = molecular target: Rap guanine nucleotide exchange factor 3 (Homo sapiens) (UniProt O95398); experiment: Confirmatory qHTS for antagonist of cAMP-regulated guanine nucleotide exchange factor 3 (EPAC1) (AID 1645880); note: nearly all actives have a fitted effect of over 55% in size; note: potency is the fitted concentration of half-maximal effect
Method in brief: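 Nucleotide exchange uses 100 nM EPAC1, 250 nM RAP1B-BODIPY-GDP and 50 uM GDP, with compounds in a concentration-titration series. After 5 min at room temperature, fluorescence (480 nm ex/540 nm em) is read every 5 min for 30 min. Data are normalized to control ATA and DMSO.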

[5] = molecular target: Rap guanine nucleotide exchange factor 3 (Homo sapiens) (UniProt O95398); experiment: Confirmatory qHTS for agonist of cAMP-regulated guanine nucleotide exchange factor 3 (EPAC1) (AID 1645881);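 note: EPAC1 catalysed release of BODIPY-GDP from Rap1B seen as fluorescence loss; nearly all actives have a fitted effect of over 75% in size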
[6] = molecular target: Rap guanine nucleotide exchange factor 4 (Homo sapiens) (UniProt Q8WZA2); experiment: Confirmatory qHTS for agonist of cAMP-regulated guanine nucleotide exchange factor 4 (EPAC2) (AID 1645884);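 note: nucleotide exchange releases bodipy-GDP from Rap1 and this lowers its fluorescence; nearly all actives have a fitted effect of over 65% in size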
[7] = molecular target: Rap guanine nucleotide exchange factor 4 (Homo sapiens) (UniProt Q8WZA2); experiment: Confirmatory qHTS for antagonist of cAMP-regulated guanine nucleotide exchange factor 4 (EPAC2) (AID 1645885); note: nearly all actives have a fitted effect of over 25% in size; note: potency is the fitted concentration of half-maximal effect
[8] = molecular target: Rap guanine nucleotide exchange factor 3 (Homo sapiens) (UniProt O95398); experiment: Counterscreen qHTS for antagonist of cAMP-regulated guanine nucleotide exchange factor 3 (EPAC1) (AID 1645888);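 note: fluorescence loss as bound BODIPY-GDP is released from Rap1B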
Method in brief: (§1)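 Rap1B-BODIPY-GDP 250 nM + GDP 50 uM; cpds 7-pt, final 9.74 nM–152 uM (activator mode) or from 7.32 nM upwards (inhibitor mode); RT; FI 480/540 nm at 5 and 30 min, then ± cAMP, reread.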

[9] = molecular target: Rap guanine nucleotide exchange factor 3 (Homo sapiens) (UniProt O95398); experiment: Counterscreen qHTS for agonist of cAMP-regulated guanine nucleotide exchange factor 3 (EPAC1) (AID 1645889); note: nearly all actives have a fitted effect of over 40% in size
Method in brief: as §1

[10] = molecular target: Cytochrome P450 3A4 (Homo sapiens) (UniProt P08684); experiment: qHTS Assay for Inhibitors and Substrates of Cytochrome P450 3A4 (AID 884); note: potency is the fitted concentration of half-maximal effect; nearly all actives have a fitted effect of over 50% in size
Method in brief: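 20 nM human CYP3A4 with 25 uM Luciferin-PPXE (at KM) in 200 mM KPO4, preincubated 10 min with compound; NADPH regeneration started a 60 min RT reaction. Luciferin detected by luminescence, normalized to 57 uM ketoconazole as full inhibition.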

[11] = molecular target: Ubiquitin carboxyl-terminal hydrolase 1 (Homo sapiens) (UniProt O94782); experiment: Inhibitors of USP1/UAF1: Pilot qHTS (AID 504865);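 note: rhodamine fluorescence freed from ubiquitin-rhodamine substrate followed over time; top concentration of the series differs between compounds; nearly all actives have a fitted effect of over 35% in size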
Method in brief: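 Deubiquitinase activity followed as kinetic rhodamine fluorescence release from 150 nM Ub-Rho. 1 nM USP1/UAF1 with compound, after 15 min room-temperature preincubation, in HEPES pH 7.8 buffer containing TCEP, EDTA, BSA and Tween-20.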

Measured: Potency

Rap guanine nucleotide exchange factor 4 (Homo sapiens), sequence (Q8WZA2 whole entry, looked up): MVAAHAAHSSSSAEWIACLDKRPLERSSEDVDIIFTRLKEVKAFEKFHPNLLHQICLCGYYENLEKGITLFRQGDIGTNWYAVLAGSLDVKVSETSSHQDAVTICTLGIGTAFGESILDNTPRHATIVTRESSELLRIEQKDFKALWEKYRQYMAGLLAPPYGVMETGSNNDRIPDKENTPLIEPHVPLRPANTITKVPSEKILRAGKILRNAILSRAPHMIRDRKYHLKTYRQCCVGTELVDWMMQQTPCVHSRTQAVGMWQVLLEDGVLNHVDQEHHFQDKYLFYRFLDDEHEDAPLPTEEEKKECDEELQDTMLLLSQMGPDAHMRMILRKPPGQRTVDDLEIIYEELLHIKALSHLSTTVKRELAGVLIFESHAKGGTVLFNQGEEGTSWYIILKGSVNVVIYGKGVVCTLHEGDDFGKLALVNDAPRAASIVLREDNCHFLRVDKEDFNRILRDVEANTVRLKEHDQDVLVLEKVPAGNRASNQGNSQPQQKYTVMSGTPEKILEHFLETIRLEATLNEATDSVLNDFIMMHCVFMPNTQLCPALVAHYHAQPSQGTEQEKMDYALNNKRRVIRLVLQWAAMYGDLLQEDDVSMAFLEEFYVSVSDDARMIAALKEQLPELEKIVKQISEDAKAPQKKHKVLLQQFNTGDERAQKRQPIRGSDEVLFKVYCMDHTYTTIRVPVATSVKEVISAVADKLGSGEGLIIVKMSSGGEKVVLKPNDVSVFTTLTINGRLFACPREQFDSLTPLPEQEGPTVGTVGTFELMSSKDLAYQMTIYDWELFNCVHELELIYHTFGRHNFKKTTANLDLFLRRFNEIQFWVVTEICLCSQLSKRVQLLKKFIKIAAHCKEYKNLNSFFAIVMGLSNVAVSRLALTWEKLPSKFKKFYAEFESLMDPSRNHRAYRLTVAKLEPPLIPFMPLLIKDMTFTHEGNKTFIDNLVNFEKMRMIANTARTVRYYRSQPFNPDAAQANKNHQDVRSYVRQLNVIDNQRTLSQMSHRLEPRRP
Cytochrome P450 3A4 (Homo sapiens), sequence (P08684 whole entry, looked up): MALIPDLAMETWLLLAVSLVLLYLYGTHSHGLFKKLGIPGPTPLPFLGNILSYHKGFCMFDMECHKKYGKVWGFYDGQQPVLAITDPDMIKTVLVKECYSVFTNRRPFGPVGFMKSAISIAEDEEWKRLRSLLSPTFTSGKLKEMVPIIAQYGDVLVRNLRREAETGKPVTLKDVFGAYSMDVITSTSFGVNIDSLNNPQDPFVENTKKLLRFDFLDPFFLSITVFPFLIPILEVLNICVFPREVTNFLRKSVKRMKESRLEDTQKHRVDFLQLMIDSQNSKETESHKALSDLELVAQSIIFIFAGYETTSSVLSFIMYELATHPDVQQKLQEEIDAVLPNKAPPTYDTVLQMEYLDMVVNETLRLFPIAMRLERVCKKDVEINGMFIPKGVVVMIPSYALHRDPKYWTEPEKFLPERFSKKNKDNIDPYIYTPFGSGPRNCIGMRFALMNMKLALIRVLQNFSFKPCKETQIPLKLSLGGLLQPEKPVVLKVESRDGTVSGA
Rap guanine nucleotide exchange factor 3 (Homo sapiens), sequence (O95398 whole entry, looked up): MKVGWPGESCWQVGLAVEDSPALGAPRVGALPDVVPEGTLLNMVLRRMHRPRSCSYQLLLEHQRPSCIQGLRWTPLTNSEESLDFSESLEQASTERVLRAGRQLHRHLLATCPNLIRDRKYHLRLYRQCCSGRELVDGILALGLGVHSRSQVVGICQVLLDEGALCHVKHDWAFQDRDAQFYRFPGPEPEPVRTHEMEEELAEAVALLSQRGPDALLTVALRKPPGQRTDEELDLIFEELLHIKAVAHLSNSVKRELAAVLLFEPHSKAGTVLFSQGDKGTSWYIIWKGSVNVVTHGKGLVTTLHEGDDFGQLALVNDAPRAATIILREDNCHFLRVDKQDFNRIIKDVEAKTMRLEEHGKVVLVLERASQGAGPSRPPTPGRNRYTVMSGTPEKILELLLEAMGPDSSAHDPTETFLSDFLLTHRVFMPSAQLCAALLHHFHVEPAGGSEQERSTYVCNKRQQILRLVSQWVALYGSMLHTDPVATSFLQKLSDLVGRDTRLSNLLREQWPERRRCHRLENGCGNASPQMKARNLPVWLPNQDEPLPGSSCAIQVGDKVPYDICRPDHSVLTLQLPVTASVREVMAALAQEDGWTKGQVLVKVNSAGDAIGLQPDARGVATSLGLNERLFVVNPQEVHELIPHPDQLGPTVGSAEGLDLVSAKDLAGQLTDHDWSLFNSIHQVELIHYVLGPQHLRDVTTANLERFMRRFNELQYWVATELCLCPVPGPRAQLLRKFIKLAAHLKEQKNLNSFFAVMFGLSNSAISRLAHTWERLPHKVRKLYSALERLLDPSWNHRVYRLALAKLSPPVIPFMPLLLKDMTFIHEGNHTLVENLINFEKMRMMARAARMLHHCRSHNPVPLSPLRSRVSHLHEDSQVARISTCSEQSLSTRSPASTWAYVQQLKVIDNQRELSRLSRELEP
Ubiquitin carboxyl-terminal hydrolase 1 (Homo sapiens), sequence (O94782 whole entry, looked up): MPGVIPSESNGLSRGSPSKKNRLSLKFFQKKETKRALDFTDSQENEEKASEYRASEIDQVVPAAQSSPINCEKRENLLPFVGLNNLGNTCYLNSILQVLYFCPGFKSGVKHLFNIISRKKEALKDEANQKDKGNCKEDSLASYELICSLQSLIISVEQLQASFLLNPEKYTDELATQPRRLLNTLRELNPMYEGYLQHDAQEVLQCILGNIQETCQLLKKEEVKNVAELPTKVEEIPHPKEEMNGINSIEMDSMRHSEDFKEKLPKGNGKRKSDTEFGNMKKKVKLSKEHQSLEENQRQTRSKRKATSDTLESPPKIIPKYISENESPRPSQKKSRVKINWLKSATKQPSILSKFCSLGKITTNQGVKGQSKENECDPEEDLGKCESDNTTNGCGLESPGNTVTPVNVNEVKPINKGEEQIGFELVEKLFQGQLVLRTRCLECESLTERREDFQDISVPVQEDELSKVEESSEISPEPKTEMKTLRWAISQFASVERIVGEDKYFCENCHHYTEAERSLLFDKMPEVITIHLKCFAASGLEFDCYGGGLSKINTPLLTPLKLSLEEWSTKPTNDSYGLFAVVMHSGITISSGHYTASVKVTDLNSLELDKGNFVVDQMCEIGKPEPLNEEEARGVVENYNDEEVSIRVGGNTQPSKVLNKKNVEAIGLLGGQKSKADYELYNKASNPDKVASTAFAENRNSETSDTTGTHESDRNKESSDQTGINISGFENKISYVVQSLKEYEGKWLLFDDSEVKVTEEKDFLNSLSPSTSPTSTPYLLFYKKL

C=CC(C1=CC(=O)C(OC)=CC1=O)c1ccc(O)cc1 (stereo unspecified)
inactive: [1] | [2] | [3]

COc1cc(/C=C2\SC(=S)N(NS(=O)(=O)c3ccccc3)C2=O)ccc1O
inactive: [4] | [5] | [6] | [7] | [8] | [9]

CC(=O)N1CCc2cc(Br)cc(S(=O)(=O)NCCCN(C)Cc3ccccc3)c21
inactive: [4] | [5] | [6] | [8] | [9]
active: [7] 23.9 µM

Cc1cccc(NC(=S)NC(=O)/C=C/c2ccco2)c1
active: [4] 75.7 µM
inactive: [5] | [6] | [7] | [8] | [9]

COc1ccc2c(c1)[C@]1(C)CCC(=O)C[C@H]1CC2
inactive: [1] | [2] | [3] | [11]
active: [10] 3.16 µM
